Measured values published in PubChem BioAssay AID463173 (ICCB-Longwood Screening Facility, Harvard Medical School, 2010).
In all, about 52,000 compounds went through this assay and about 4,300 (8.3%) were called active. The sample as a whole holds a higher share of actives than the screen did. Unmarked numbers belong to inactive results. No stated cut-off is given here; in the data, active means survival mostly below about 52% (no sharp cut-off); inactive means mostly above about 56%.

Each compound was assayed on DeltatarO mutant (assay: S. aureus survival, RN4220 and DeltatarO strains – OD600, teichoic acid synthesis inhibitors, primary screen (AID 463173)). Conditions: S. aureus RN4220 wild type/DeltatarO growth, OD600, 18 h, hits give low values, screened at 18.75 µg/mL (by protocol).
Work on COC(=O)c1scc(-c2ccc(C)cc2)c1S(=O)(=O)Nc1cc(C)ccc1OC yielded a survival of 75%. COc1ccc(-c2nc3c(c(SCC(=O)Nc4cc(C)cc(C)c4)n2)Cc2c(CO)cnc(C)c2O3)cc1 gave a survival of 80%. COc1ccccc1NC(=O)CSc1nnc(-c2nonc2NC(C)=O)n1-c1ccccc1 was tested, and the survival was 63%. In the case of COc1ccc(C2C=C(c3ccccc3)Nc3nc(NS(=O)(=O)c4ccc(Cl)cc4)nn32)cc1 (configuration not stated), the survival is reported as 3% (active). For CC(=O)c1ccc(NC(=O)c2noc3c2CSc2ccccc2-3)cc1, the survival was 54%. In the case of CCN(CC)c1ccc(NC(=O)c2sc3ccccc3c2Cl)cc1, the survival is reported as -2% (active). COc1ccc(N2CCN(C(CNC(=O)C(=O)NCc3ccc(C)cc3)c3cccnc3)CC2)cc1 (configuration not stated) showed a survival of 61%. Work on COc1cccc(NC(=O)N(Cc2c[nH]c3ccccc23)C2CCCCC2)c1 yielded a survival of 65%. CCOC(=O)c1ccccc1NC(=O)N(C)CCc1c(C)nn(CC)c1C gave a survival of 78%. COc1ccccc1-c1noc(-c2ccc(NC3CCCCC3)c([N+](=O)[O-])c2)n1 was tested, and the survival was 41% (active). For COc1ccc(-c2[nH]c(-c3ccccc3)nc2SCC(=O)Nc2ccc3c(c2)OCO3)cc1, the survival was 51%. With Cc1cc(C)c2c(n1)SCC(=O)N2CC(=O)Nc1ccc(C)c(C)c1 the survival was 115%. CCN1c2ccccc2-c2nc(SCC(=O)Nc3cccc(C)c3C)ncc2S1(=O)=O gave a survival of 101%. For CCc1ccc(-c2nn(CC(=O)NCc3ccccc3)c3c2cnc2ccc(F)cc23)cc1, the survival was 92%. With COc1ccc(CNC(=O)CN2C(=O)CCn3nc(-c4cn(C)c5ccccc45)cc32)cc1 the survival was 96%. For CCOc1ccc(CNC(=O)CN2C(=O)CCn3nc(-c4cn(C)c5ccccc45)cc32)cc1OC, the survival was -4% (active). CCOc1ccccc1CNC(=O)CN1C(=O)CCn2nc(-c3cn(C)c4ccccc34)cc21 gave a survival of 66%. Work on CCc1ccccc1NC(=O)CSc1nnc(-c2ccc(OC)cc2)s1 yielded a survival of 80%. Cc1ccc(C(=O)Nc2ccc3nc(SCC(=O)N4CCCc5ccccc54)sc3c2)cc1 was tested, and the survival was 80%. CCOc1ccc(CNc2cc(C)nc3nc(-c4cccc(C)c4)nn23)cc1OC gave a survival of 95%. CCCCN(CC)CCCNC(=O)CN1C(=O)CSc2ccc(S(=O)(=O)N3CCOCC3)cc21 showed a survival of 97%. With O=C(NCC1CCN(Cc2ccccc2F)CC1)Nc1ccc(F)c(Cl)c1 the survival was 100%. With Cc1ccc(CN2CCC(CNC(=O)Nc3cccc(Cl)c3C)C2)cc1 (configuration not stated) the survival was 75%. For Cc1ccc(NC(=O)NCC2CCN(Cc3cccc(Cl)c3)CC2)cc1Cl, the survival was -5% (active). For O=C(NCC1CCN(Cc2cccc(Cl)c2)CC1)Nc1cc(Cl)ccc1Cl, the survival was 17% (active). Compound O=C(NCC1CCN(Cc2cccc(Cl)c2)CC1)Nc1ccc(F)c(Cl)c1 has a survival of 55%. Cc1ccc(CN2CCC(CNC(=O)Nc3ccccc3F)CC2)cc1 showed a survival of 113%. In the case of COc1ccc(Cn2ccnc2SCC(=O)Nc2ccc3c(c2)OCCO3)cc1, the survival is reported as 94%. Compound CCOC(=O)CNC(=O)c1cc2c(=O)n3cccc(C)c3nc2n1C has a survival of 102%. In the case of Cc1cccn2c(=O)c3cc(C(=O)NC(C)(C)C)n(C)c3nc12, the survival is reported as 61%. CCCCN(CC)C(=O)c1cc2c(=O)n3cccc(C)c3nc2n1C was tested, and the survival was 56% (active). Compound CCCCc1ccc(NC(=O)c2cc3c(=O)n4ccccc4nc3s2)cc1 has a survival of 89%. For CCCN(CCC)C(=O)c1cc2c(=O)n3cccc(C)c3nc2n1C, the survival was 62%. In the case of O=C(NCc1ccc(F)cc1)c1cc2c(=O)n3ccccc3nc2s1, the survival is reported as 140%. For CCCN(CCC)C(=O)c1cc2c(=O)n3cccc(C)c3nc2s1, the survival was 56%. In the case of CCCCN(CCCC)C(=O)c1cc2c(=O)n3ccccc3nc2s1, the survival is reported as 39% (active). With CCCCN(CC)C(=O)c1cc2c(=O)n3ccccc3nc2n1C the survival was 50%. CCCCN(CCCC)C(=O)c1cc2c(=O)n3cccc(C)c3nc2s1 was tested, and the survival was -13% (active). In the case of Cc1cccn2c(=O)c3cc(C(=O)NC(C)C)n(C)c3nc12, the survival is reported as 53% (active). CCCCN(CC)C(=O)c1cc2c(=O)n3cccc(C)c3nc2s1 showed a survival of 54%. In the case of O=C(NC1CCCCC1)C(Cc1ccccc1)N1C(=O)C2C3C=CC(C3)C2C1=O (configuration not stated), the survival is reported as 92%. c1ccc(-c2cc3ccsc3s2)cc1 showed a survival of 99%. Cc1ccccc1NC(=O)c1ccc(N(Cc2ccccc2)S(C)(=O)=O)cc1 gave a survival of 66%. Work on O=C(COc1ccccc1)Nc1ccccc1C(=O)OCc1cc(=O)n2nc(C3CC3)sc2n1 yielded a survival of 89%. For COc1cc(C2c3c(-c4c(C)cc(C)cc4O)n[nH]c3C(=O)N2CCCOC(C)C)cc(OC)c1OC (configuration not stated), the survival was 86%. CCc1nn2c(=O)cc(COC(=O)c3ccc4c(c3)OCO4)nc2s1 gave a survival of 76%. Work on O=C(Nc1ccc2oc(-c3ccc4ccccc4c3)nc2c1)c1cc(Cl)ccc1Cl yielded a survival of 86%. In the case of COc1ccc(Br)cc1CNC(=O)c1cc(=O)[nH]c2ccc(S(=O)(=O)N3CCCCC3)cc12, the survival is reported as 84%. Compound O=C(CN1C(=O)C(c2ccc(F)cc2)=NC12CCCCCC2)Nc1ccccc1Cl has a survival of 84%. Cc1oc2ncnc(N3CCCCC3)c2c1C(=O)NCC1CCN(Cc2cccc(F)c2)CC1 was tested, and the survival was -5% (active). CCc1ccc(NC(=O)c2ccc3c(O)c(S(=O)(=O)c4ccc(Cl)cc4)c(=O)[nH]c3c2)cc1 showed a survival of 75%. Work on COc1ccc(N(Cc2cccs2)C(=O)COc2cc(C)c(Cl)c(C)c2)cc1 yielded a survival of 65%. Work on COc1ccccc1CNC(=O)c1ccc2c(c1)nc(C)n2-c1cccc(C)c1 yielded a survival of 74%. In the case of Cc1ccc(CCNC(=O)Cn2nc(-c3ccc(C)cc3)ccc2=O)cc1, the survival is reported as 0% (active). CCc1ccc(CNC(=O)c2cnc3sc(N4CCCCC4)nn3c2=O)cc1 showed a survival of 99%. In the case of Cc1cccc(NC(=O)CSc2ncc(-c3ccc(Br)cc3)[nH]2)c1, the survival is reported as 110%. In the case of COc1cccc(CNC(=O)CSc2c3c(nc4ccc(Cl)cc24)CCCC3)c1OC, the survival is reported as 62%. Compound Cc1nc2ccn(Cc3ccco3)c(=O)c2cc1C(=O)NCc1ccccc1F has a survival of 86%. With CSc1ccc(CCNC(=O)Cn2nc(C)n3c(cc4sccc43)c2=O)cc1 the survival was 88%. For COc1ccc(CCNC(=O)c2ccc3c(c2)nc2n3CCOC2)cc1OC, the survival was -2% (active). In the case of Cc1ccc(C(=O)c2cn(Cc3cccc(C)c3)c3nc(C)ccc3c2=O)cc1, the survival is reported as 54%. Work on Cc1ccccc1OCCn1cc(C(=O)C2CCCCC2)c2ccccc21 yielded a survival of 144%. In the case of Cc1ccc(-c2nnn(CC(=O)N(CC(=O)NCCC(C)C)c3ccc(F)cc3)n2)cc1, the survival is reported as 41% (active). CCOC(=O)C1CCN(C(c2ccc(C)cc2)c2c(O)cc(C)n(CCOC)c2=O)CC1 (configuration not stated) gave a survival of 76%. COc1ccc(CNCCSc2nnnn2-c2ccccc2)c(OC)c1 gave a survival of 49%. O=C1C=C(N2CCCCC2)C2(CCCCC2)O1 was tested, and the survival was 106%. For COc1ccccc1NC(=O)CCCOc1cc(=O)n(C)c2ccccc12, the survival was 114%. Work on COc1ccc(CNc2oc(-c3ccc(COc4ccccc4C)o3)nc2C#N)cc1 yielded a survival of 50%. In the case of COc1cc(OC)c(Nc2c3c(nc4nc(-c5cccs5)nn24)CCCC3)cc1Cl, the survival is reported as 89%. O=C(CNS(=O)(=O)c1ccc(Cl)cc1)NN=C1CCCCC1 showed a survival of 92%. Work on Oc1c(C(c2ccc(F)cc2)N2CCN(Cc3ccccc3)CC2)sc2nc(-c3ccco3)nn12 (configuration not stated) yielded a survival of 73%. For C=Cn1c(C)c(C(C#N)=C(C#N)C#N)c2c1CCCC2, the survival was 2% (active). For CC(C)(C)NC(=O)CSc1nc(-c2ccc(F)cc2)cc(C(F)(F)F)n1, the survival was 72%. For CCOC(=O)c1c(C)[nH]c(CCC(=O)Nc2cc(Cl)ccc2OC)c1C, the survival was 94%. For Cc1ccn2c(Nc3ccccc3C)c(-c3ccc(N4CCOCC4)cc3)nc2c1, the survival was 89%. O=C(Cn1ncc2c3ccccc3n(Cc3ccc(Cl)cc3)c2c1=O)NC1CCCCCC1 showed a survival of 96%. For Cc1cc(C)c(S(=O)(=O)NCC(c2ccco2)S(=O)(=O)c2cccs2)c(C)c1 (configuration not stated), the survival was 25% (active). CCOC(=O)c1c(C)oc2c1c(O)c(N=O)c1ccccc12 was tested, and the survival was 18% (active). O=C(O)CCCNC1C=CS(=O)(=O)C1 (configuration not stated) was tested, and the survival was 91%. Cc1noc(NS(=O)(=O)c2ccc(NC(=O)c3ccc(Br)cc3)cc2)c1C gave a survival of 74%. For COc1ccc(S(=O)(=O)c2c(SC)nn(CC(=O)Nc3ccc(C)c(Cl)c3)c2N)cc1, the survival was 83%. Work on Cc1ccc(Cl)cc1N1CCN(C(=O)C2CCN(S(=O)(=O)c3cn(C)cn3)CC2)CC1 yielded a survival of 98%. With CCCCOCc1cc(CN2CCN(c3cccc(Cl)c3)CC2)c(O)c2ncccc12 the survival was 83%. Compound Cc1ccc(NC(=O)CCCn2c(=O)c3cccn3c3cccnc32)cc1C has a survival of 79%. Work on COc1ccccc1C(=O)N(Cc1ccco1)Cc1ccccc1F yielded a survival of 60%. CCOC(=O)/C=C(\C)Nc1cc(-c2ccc(Cl)cc2)[nH]n1 showed a survival of 68%. Compound Cc1ccc(Cc2nc3ccccc3nc2SCC(=O)Nc2cccc(C(F)(F)F)c2)cc1 has a survival of 67%. Work on Cc1cc(C)cc(NC(=O)C(=O)NCC(c2cccnc2)N2CCN(c3ccccc3)CC2)c1 (configuration not stated) yielded a survival of 56%. CC1CCN(c2nnc(-n3cccc3CNc3cccc(F)c3)s2)CC1 showed a survival of 93%. With CCNC(=O)c1c(C)oc2ncn(C)c(=O)c12 the survival was 91%. COc1ccc(-c2cc3c(=O)n(CC(=O)Nc4ccccc4C(F)(F)F)ccn3n2)cc1OC gave a survival of 86%. Cc1ccccc1OCCn1c(CCNC(=O)C(C)(C)C)nc2ccccc21 was tested, and the survival was 82%.
